# Screens: PubChem BioAssay, National Center for Advancing Translational Sciences (NCATS)
# Luc counter = counter-screen: inhibitors of Kinase-Glo firefly luciferase. Potency, µM (highest dose often 38.3 µM), inactives show at the top dose activity change, negative = inhibition, actives largely listed as inhibitors. actives 0.28% (n = 200,000). Q27757. Kinase-Glo luciferase, ATP luminescence, 8 min. AID 1379; also: % is scaled to controls: 0 for no effect and ±100 for the full control effect; nearly all actives have a fitted effect of over 60% in size
#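 Substrate mix (final 50 mM imidazole pH 7.2, 50 mM KCl, 7 mM MgCl2, 10 uM ATP, 0.01% Tween 20, 0.05% BSA) plus pin-tool compound, then Kinase-Glo detection mix; 8 min ambient, luminescence read.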
# SMN2 splice up = enhancers of SMN2 splice variant expression; HEK293 SMN2-luciferase splicing reporter, luminescence, 30-36 h; Potency, µM (series often up to 46.1 µM), for the others: at the highest dose activity change, positive = activation, most hits filed as activators; actives 2.8% (n = 210,000); AID 1458; also: % of control where 0% means no effect; nearly all actives have a fitted effect of over 55% in size
#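 qHTS luciferase splicing reporter: luminescence rises when SMN2 exon 7 is included in transfected HEK293 cells. Compound exposure lasted 30-36 h at 37C, with 4.5 mM final sodium butyrate as control, followed by a ONE-Glo read.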
# NPC1 prom act = activators of NPC1 promoter; Huh7 NPC1 promoter luciferase reporter, 24 h; Potency, µM (highest dose often 9.22 µM), inactives show top-dose activation, most hits filed as activators; actives 2.4% (n = 320,000); AID 485313; also: % of control where 0% means no effect; nearly all actives have a fitted effect of over 60% in size
#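 Luminescence read-out of NPC1 promoter-driven luciferase in stably transfected Huh7 cells; compounds delivered in DMSO and left 24 h at 37C, 5% CO2, qHTS titration format.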
# FLuc modulator = counter-screen for miR-21 project: firefly luciferase inhibitors or activators; P08659; purified FLuc, Km substrates, luminescence inhibition; Potency, µM (series often up to 57.5 µM), for the others: at the top dose activity change, negative = inhibition, usual class: inhibitors; actives 6.9% (n = 360,000); AID 588342;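 also: plate controls were vehicle for no effect and reference inhibitor for full effect; nearly all actives have a fitted effect of over 55% in size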
# Target sequence (P08659 whole entry, looked up): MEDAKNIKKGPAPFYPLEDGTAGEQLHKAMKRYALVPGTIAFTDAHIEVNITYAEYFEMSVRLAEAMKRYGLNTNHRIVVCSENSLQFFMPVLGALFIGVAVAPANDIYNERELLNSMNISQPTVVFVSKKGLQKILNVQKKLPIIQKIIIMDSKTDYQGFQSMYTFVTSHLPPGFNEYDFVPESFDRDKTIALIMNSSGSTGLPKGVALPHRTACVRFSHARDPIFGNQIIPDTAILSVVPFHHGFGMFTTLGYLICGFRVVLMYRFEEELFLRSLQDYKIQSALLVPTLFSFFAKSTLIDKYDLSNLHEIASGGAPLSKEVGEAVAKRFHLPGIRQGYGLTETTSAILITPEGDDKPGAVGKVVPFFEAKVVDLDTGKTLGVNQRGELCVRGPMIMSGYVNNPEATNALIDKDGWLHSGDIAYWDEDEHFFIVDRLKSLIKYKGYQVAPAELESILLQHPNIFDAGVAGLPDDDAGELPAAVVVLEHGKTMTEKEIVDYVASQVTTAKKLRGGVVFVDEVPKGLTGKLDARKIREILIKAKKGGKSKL
#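 Purified P. pyralis luciferase, 10 nM final, with Km-level 10 uM D-luciferin and 10 uM ATP in 50 mM Tris acetate pH 7.5, 10 mM Mg acetate, 0.01% Tween-20, 0.05% BSA; 6-point qHTS titration about 60 µM downward; luminescence read.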
# ELG1 genotox = genotoxicity induction in ELG1-luciferase HEK293T cells. HEK293T ELG1-luciferase reporter, luminescence, 16 h. Potency, µM (top dose mostly 46 µM), inactives show top-dose activity change, positive = activation, hits mostly activators. actives 1.3% (n = 330,000). AID 504466; also: % of control where 0% means no effect; nearly all actives have a fitted effect of over 60% in size
#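 Genotoxicity was scored as increased ELG1-luciferase reporter signal, measured by ONE-Glo luminescence (30 min, room temperature). Compound or vehicle exposure of the HEK293T reporter cells lasted 16 hr at 37°C.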
# Rab9 prom act = Rab9 promoter activation | actives 2.8% (n = 320,000) | Huh7 Rab9 promoter-luciferase reporter, luminescence, 24 h | AID 485297 | Potency, µM (series often up to 9.22 µM), for the others: top-dose activation, negative = inhibition, actives largely listed as activators; also: % of control where 0% means no effect; nearly all actives have a fitted effect of over 60% in size
#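 Luciferase signal after 10 min detection reagent at ambient indicates Rab9 promoter upregulation; stably transfected Huh7 cells were treated 24 h with compound in DMSO at 37 °C, 5% CO2.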
# Numbers without * were called inactive; ? = inconclusive; nt = not tested or not shown; [ ] = another dose, or the depositor's remark. The list is not random: actives were taken first. Their share in the collection is about 7.5%. Calls follow the shape of the dose curve; as a rule, active = well fitted curve in the direction sought with a large enough effect; inconclusive = small, poorly fitted or top-dose-only effect, or another doubt; inactive = no such curve, though single readings can be large; an effect the other way counts as inactive or inconclusive. Potency is read from the fitted curve at half-maximal effect.
SMILES,Luc counter,SMN2 splice up,NPC1 prom act,FLuc modulator,ELG1 genotox,Rab9 prom act
O=C(COc1cccc(NC(=O)c2ccccc2)c1)c1ccc(F)cc1,2.0%,-58.0%,5.2%,15.1µM*,-7.1%,-2.0%
COc1cccc(OCc2nc3ccccc3n2Cc2ccccc2)c1,nt,-19.3%,nt,?,nt,nt
CN(C)c1ccc(N=Nc2ccc(S(=O)(=O)O)cc2)c2ccccc12,-9.6%,5.6%,-1.3%,16.9µM*,-7.6%,2.1%
Oc1cccc(Nc2ncnc3c2oc2ccccc23)c1,nt,nt,3.55µM*,8.49µM*,13µM*,?
Oc1ccc(Cl)cc1-c1cc(-c2cccc(Br)c2)n[nH]1,-0.5%,-24.8%,-1.6%,-6.3%,0.5%,-2.4%
O=C(c1cccc(Br)c1)N1CCN(S(=O)(=O)N2CCCCC2)CC1,nt,nt,-3.5%,0.6%,-1.7%,-6.8%
Cc1ccc(NC(=O)c2ccc(OC(=O)CCN3C(=O)c4ccccc4C3=O)cc2)cc1,-6.0%,14.1µM*,3.16µM*,-19.0%,?,1.78µM*
COc1cc(/C=N/NC(=O)c2cccc(C(=O)N/N=C/c3ccc(O)c(OC)c3)n2)ccc1O,nt,nt,-6.5%,0.849µM*,0.4%,-5.4%[1.84 µM]
Cc1ccc(OCc2cc(=O)n3cc(C)sc3n2)c(C)c1,nt,-12.8%,nt,-15.2%,nt,nt
Cc1ccccc1-c1nc(CS(=O)CC(=O)NC2CCCCC2)c(C)o1 (centres undefined),nt,nt,-0.3%,-0.6%,-0.3%,-7.4%
Cc1cc(Br)ccc1N=C1NC(=O)CS1,nt,nt,-8.6%,-4.0%,9.1%,-0.1%
COc1ccc2c(c1)C(=O)[C@H](OC(=O)NCc1ccc3c(c1)OCO3)[C@@H](c1ccc(OC)c(Br)c1)O2,-2.2%,-5.6%,nt,nt,nt,nt
Cc1ccc(C(=O)N(Cc2ccco2)Cc2sccc2C)cc1,nt,-2.3%,nt,?,nt,nt
COc1cccc(N/C=C/c2onc(C)c2[N+](=O)[O-])c1,-0.1%,?,?,-2.8%,?,2.51µM*
COc1ccc(C(=O)N/N=C/C(=O)c2ccccc2)cc1,nt,nt,2.51µM*,1.51µM*,10.3µM*,?
COC(=O)Cc1cc(=O)[nH]c(Nc2nc3ccccc3o2)n1,3.6%,24.4%,4.7%,16.9µM*,7.5%,-4.0%
Oc1ccccc1-c1cc(-c2cccc(F)c2)n[nH]1,-2.1%,?,-1.1%,5.36µM*,?,14.0%
Cc1nn2c(-c3ccco3)ccnc2c1-c1ccc(F)cc1,nt,1.1%,nt,?,nt,nt
Cc1cc(NS(=O)(=O)c2ccc(NC(=O)/C=C/c3c(F)cccc3Cl)cc2)no1,nt,nt,1.2%,?,5.0%,0.0%
CCOC(=O)c1cnc(SCc2ccc(C(C)(C)C)cc2)nc1N,-2.7%,-40.2%,10.5%,-19.4%,10.1%,-4.2%
CN(C(=O)c1cccnc1)c1nnc(-c2cnccn2)s1,-3.4%,21.4%,4.1%,?,13.8%,-0.4%
CCOC(=O)c1ccc(NC(=O)/C=C/c2cccs2)cc1,-6.2%,?,?,10.7µM*,-1.4%,?
COc1ccc(C(=O)NNC(=O)C(Cc2ccc(O)cc2)NC(=O)c2ccccc2NC(=O)c2ccc(OC)cc2)cc1 (centres undefined),4.0%,nt,-0.6%,?,0.4%,-4.7%
Nc1c(C(=O)O)sc2nc(-c3ccccc3)c3c(c12)CCCC3,-1.7%,-5.6%,-0.9%,-1.0%,0.8%,0.9%
O=C(Nc1nccs1)C(Br)C(Br)c1ccccc1 (centres undefined),nt,nt,1.12µM*,4.78µM*,?,0.501µM*
SMILES,Luc counter,SMN2 splice up,NPC1 prom act,FLuc modulator,ELG1 genotox,Rab9 prom act
COc1ccc(/C=c2\s/c(=C/C(=O)c3ccc(C)cc3)[nH]c2=O)cc1OC,-0.2%,-13.1%,-0.9%,10.7µM*,-3.6%,2.5%
O=C(Cn1nnnc1-c1ccccc1F)Nc1ccc(F)c(F)c1,nt,-2.2%,nt,2.3%,nt,nt
CCN(C(=O)CCS(=O)(=O)c1ccc2c(c1)CCN2C(C)=O)c1cccc(C(F)(F)F)c1,nt,-1.5%,nt,-2.0%,nt,nt
Cc1ccc(/C=C/C(=O)NC2=NCCS2)cc1,-3.4%,0.501µM*,?,1.35µM*,2.91µM*,0.501µM*
CCc1noc(C)c1C(=O)Nc1nc2c(F)cc(F)cc2s1,nt,nt,22.7%,12µM*,-0.5%,?
CCN1CCN(c2ncnc3c2cnn3-c2ccc(C)cc2)CC1,nt,nt,nt,10.7µM*,nt,nt
CC(C)c1ccc(S(=O)(=O)NCc2ccc3c(c2)CCN3C(=O)c2ccccc2)cc1,nt,nt,nt,-2.0%,nt,nt
CCOc1ccccc1NC(=O)C1CCN(S(C)(=O)=O)CC1,nt,nt,6.3%,-0.5%,-5.9%,-1.1%
Cc1ccc(/C=N/NC(=O)c2ccco2)s1,-12.0%,?,3.16µM*,15.1µM*,?,3.16µM*
COc1cc2c(cc1OC)CN(c1ccc(C(F)(F)F)cn1)CC2,nt,nt,26.7%,16.9µM*,?,17.2%
Cc1ccc(C)c(Nc2nc(-c3ccccc3)c3cc(Br)ccc3n2)c1,nt,1.2%,nt,0.2%,nt,nt
CCN(CC)c1ccc(/C=N/NC(=O)CNC(=O)C2COc3ccccc3O2)c(O)c1 (centres undefined),nt,nt,-41.1%,?,?,-34.2%
O=C(NCCCNC(=O)c1ccc(-c2cccc(Cl)c2)o1)c1cnccn1,nt,nt,-3.2%,-9.2%,-4.4%,6.0%
CC(=O)Nc1cccc(N=NN2CCCCC2)c1,-0.2%,0.4%,7.3%,16.9µM*,9.0%,14.2%
O=C(Cn1cnc2ccccc2c1=O)OCC(=O)c1ccc2c(c1)OCCO2,1.9%,-5.2%,0.3%,21.3µM*,0.0%,-8.4%
COc1ccc(CNC(=O)c2ccccc2SCC(=O)N2CCCC2)cc1OC,nt,nt,0.9%,-15.9%,0.0%,-0.3%
COc1cccc(N2CCN(C(=O)c3ccc(CS(=O)c4cccc(Cl)c4)o3)CC2)c1 (centres undefined),nt,nt,nt,-3.1%,nt,nt
CCOc1ccccc1-c1cc(C(=O)N/N=C/c2ccc(O)c(OC)c2)c2ccccc2n1,11.6%,25.1µM*,0.3%,-4.7%,-14.0%,2.8%
COc1ccc(Cl)cc1NC(=O)C(C)OC(=O)C1=NNC(=O)CC1 (centres undefined),nt,nt,-1.6%,-0.9%,0.5%,-3.3%
O=S(=O)(c1ccccc1)N1N=C(c2ccccc2)CC1c1ccccc1F (centres undefined),nt,nt,-4.9%,-2.3%,-4.6%,-3.4%
O=C(O)c1cc(N/N=C/c2ccncc2)ccc1Cl,nt,nt,17.7%,9.53µM*,-0.2%,19.6%
COc1ccc(C(=O)NNC(=O)C(=O)Nc2cccc3ccccc23)cc1,nt,nt,-0.8%,-7.7%,3.5%,10.0%
Cc1ccc(C)c(C(=O)COc2ncnc3ccccc23)c1,-0.6%,14.2%,8.2%,?,1.6%,17.7%
Cc1ccccc1OCC(=O)Nc1ccc2c(c1)C(=O)N(CCC(=O)O)C2=O,nt,nt,-0.5%,?,8.9%,0.9%
CSc1ncccc1C(=O)OCc1ccccc1,-5.5%,0.7%,19.9%,19µM*,?,?
O=C(O)c1cccc(NC(=O)c2cccc(NC(=O)C3CCCO3)c2)c1 (centres undefined),8.1%,1.5%,27.9%,3.01µM*,0.2%,25.9%
